Screens: PubChem, The Scripps Research Institute Molecular Screening Center
The list is not random: actives were taken first. Their share in the collection is about 1.2%.
GLD-1 TGE inh: GLD-1-TGE RNA interaction inhibition (C. elegans); purified GLD-1 + fluorescein TGE RNA, fluorescence polarization; Q17339; inhibition, % at 5.96 µM; 0.44% of 320,000 active;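 active means percent inhibition above a per-plate cutoff, the plate mean of test compounds plus 3 SD, cut at about 30% in these data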;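 further: 0% = DMSO wells with GLD-1 and probe and 100% = wells lacking GLD-1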
BCLXL inh: blocks human Bcl-xL binding to Bim BH3 peptide | Q07817 | GST-Bcl-xL / FITC-Bim BH3 peptide fluorescence polarization | inhibition, % at 10.9 µM | 0.7% of 320,000 active | AID 2129;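 active means inhibition above the mean of all tested compounds plus 3 SD, cutoff set per campaign, cut at about 30% in these data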;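 further: 0% = DMSO wells and 100% = unlabeled Bim-BH3 peptide competitor; inhibitors lower millipolarization by displacing the labeled peptide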
Target sequence (Q07817 whole entry, looked up): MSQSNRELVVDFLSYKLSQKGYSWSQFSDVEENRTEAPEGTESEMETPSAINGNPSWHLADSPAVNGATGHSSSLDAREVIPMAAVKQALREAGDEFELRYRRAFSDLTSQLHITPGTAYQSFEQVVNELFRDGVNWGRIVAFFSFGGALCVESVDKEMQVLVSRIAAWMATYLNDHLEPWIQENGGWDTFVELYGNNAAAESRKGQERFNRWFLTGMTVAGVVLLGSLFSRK
E coli Lon inh: inhibits E. coli Lon protease. purified E. coli Lon protease, fluorescence polarization. inhibition, % at 7.94 µM. P0A9M0. 0.42% of 360,000 active; in the data active means inhibition above about 13%, passing the limit was not always enough;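 further: 0% = enzyme with probe and DMSO and 100% = no enzyme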
cardiac RTF act: increases calcium sensitivity of human cardiac regulated thin filaments; IANBD-labeled TnC RTF fluorescence at EC20 calcium; 0% EC20 calcium, 100% full calcium; activation, % at 7.2 µM; 0.24% of 340,000 active; AID 493008;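 active means activation above the mean over all tested compounds plus 3 SD, cut at about 30% in these data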;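 further: rise in fluorescence read as greater calcium sensitivity of cardiac thin filaments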
RTF Ca sens inh: cardiac RTF calcium desensitization | P19429+P45379 | IANBD-labeled cardiac RTF, Ca2+ fluorescence | inhibition, % at 7.15 µM | 0.12% of 340,000 active | AID 493244;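 active means inhibition above the mean inhibition of all tested compounds plus 3 SD, cut at about 17% in these data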;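 further: assay run at fixed EC70 calcium of 1.6 mM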
RTF Ca inh conf: cardiac RTF calcium sensitivity inhibition, confirmation; shares compounds with RTF Ca sens inh; reconstituted cardiac thin filaments, calcium sensitivity fluorescence; inhibition, % at 7.15 µM; 8% of 360 active; in the data active means inhibition above about 18%
* hit, by the source's call.

Results for O=C(Nc1ccccc1C(=O)N1CCCCCC1)c1ccc(F)cc1 ?
GLD-1 TGE inh: 4; BCLXL inh: -1; E coli Lon inh: 0; cardiac RTF act: -4; RTF Ca sens inh: -3

What do the screens show for `CCOC(=O)c1c(C=O)c(C)n(Cc2ccccc2Cl)c1C`?
GLD-1 TGE inh: 1; BCLXL inh: -1; E coli Lon inh: 6; cardiac RTF act: 1; RTF Ca sens inh: 18*; RTF Ca inh conf: -3

What do the screens show for `Cn1ncc(C#N)c1/N=C/N1CCOCC1`?
GLD-1 TGE inh: -5; BCLXL inh: -1; E coli Lon inh: -3; cardiac RTF act: -5; RTF Ca sens inh: -6

How did COc1ccc(CC(=O)NCCc2ccc(Cl)cc2Cl)cc1 do in these assays?
GLD-1 TGE inh: -6; BCLXL inh: 1; E coli Lon inh: -3; cardiac RTF act: 1; RTF Ca sens inh: 22*; RTF Ca inh conf: -1

What do the screens show for `COc1ccc(S(=O)CC(=O)Nc2ccccc2Cl)cc1` (stereo not given)?
GLD-1 TGE inh: 5; BCLXL inh: 8; E coli Lon inh: -2; cardiac RTF act: 0; RTF Ca sens inh: -5

What do the screens show for `O=C(C1CCCN(S(=O)(=O)c2cccc3nsnc23)C1)N1CCCCCC1` (stereo not given)?
GLD-1 TGE inh: 9; BCLXL inh: -3; E coli Lon inh: 0; cardiac RTF act: 2; RTF Ca sens inh: 17*; RTF Ca inh conf: 2

Results for CCOC(=O)CNC(=O)c1c(C)nn(-c2ccccc2)c1Cl ?
GLD-1 TGE inh: 1; BCLXL inh: 0; E coli Lon inh: 2; cardiac RTF act: -1; RTF Ca sens inh: 18*; RTF Ca inh conf: -2

What do the screens show for `CC1(NC(=O)CSc2nnc(-c3ccco3)n2Cc2ccccc2)CCS(=O)(=O)C1` (stereo not given)?
GLD-1 TGE inh: 10; BCLXL inh: -16; E coli Lon inh: -12; cardiac RTF act: -1; RTF Ca sens inh: -5

What do the screens show for `CC(C)C(C(=O)O)N1C(=O)/C(=C/C=C/c2ccco2)SC1=S` (stereo not given)?
GLD-1 TGE inh: 6; BCLXL inh: 71*; E coli Lon inh: -1; cardiac RTF act: -39; RTF Ca sens inh: 83*; RTF Ca inh conf: 40*

Results for O=C1CC(c2ccc(O)cc2)Oc2cc(O)cc(O)c21 (stereo not given) ?
GLD-1 TGE inh: 6; BCLXL inh: 8; E coli Lon inh: 1; cardiac RTF act: 4; RTF Ca sens inh: 9

Results for CCOc1ccccc1-c1nc(-c2ccc(NC(=O)Cc3ccccc3OC)cc2)no1 ?
GLD-1 TGE inh: -80; BCLXL inh: -44; E coli Lon inh: -1; cardiac RTF act: 1; RTF Ca sens inh: 18*; RTF Ca inh conf: -4

How did CCn1c(=O)cc(SCC(=O)Nc2cccc(C)n2)c2ccccc21 do in these assays?
GLD-1 TGE inh: -1; BCLXL inh: 2; E coli Lon inh: 3; cardiac RTF act: -4; RTF Ca sens inh: 18*; RTF Ca inh conf: -4

How did CC(C)N1C(=O)C(=O)N(CC(=O)N2CCc3ccccc32)C1=O do in these assays?
GLD-1 TGE inh: 6; BCLXL inh: 2; E coli Lon inh: -6; cardiac RTF act: -1; RTF Ca sens inh: -3

Results for CC(C)N(C(=O)Cn1cc(S(=O)(=O)CC(=O)NCCc2ccccc2)c2ccccc21)C(C)C ?
E coli Lon inh: -2

How did Cc1ccc(-n2c([S-])c(C(=O)NC(C)c3ccccc3)[n+]3ccccc23)cc1 (stereo not given) do in these assays?
GLD-1 TGE inh: 3; BCLXL inh: -10; E coli Lon inh: -9; cardiac RTF act: -2; RTF Ca sens inh: 1

Results for OCCCCNCc1ccc(OCc2ccc(Cl)cc2)cc1 ?
GLD-1 TGE inh: 0; BCLXL inh: 6; E coli Lon inh: 3; cardiac RTF act: -16; RTF Ca sens inh: 17*; RTF Ca inh conf: -1

Results for O=C(Nc1ccc(NC(=O)C2CCCN2C(=O)OCc2ccccc2)cc1)c1ccco1 (stereo not given) ?
GLD-1 TGE inh: 1; BCLXL inh: 5; E coli Lon inh: -3; cardiac RTF act: -3; RTF Ca sens inh: -1

Results for Cc1ccc(CSc2nnc(SCC(=O)N/N=C/C=C/c3ccccc3[N+](=O)[O-])s2)cc1 ?
GLD-1 TGE inh: 4; BCLXL inh: -1; E coli Lon inh: 13; cardiac RTF act: 8; RTF Ca sens inh: 21*; RTF Ca inh conf: -5

Results for Cc1nnc(C)n1N ?
GLD-1 TGE inh: -4; BCLXL inh: -3; E coli Lon inh: 8; cardiac RTF act: -1; RTF Ca sens inh: 18*; RTF Ca inh conf: -4

How did COc1ccc(S(=O)(=O)N2CCC(O)(c3ccc4c(c3)OCO4)CC2)cc1 do in these assays?
GLD-1 TGE inh: 2; BCLXL inh: 3; E coli Lon inh: 5; cardiac RTF act: 2; RTF Ca sens inh: -8

How did CCc1cc(C(=O)N/N=C/c2ccc(OC)cc2)c2ccccc2n1 do in these assays?
GLD-1 TGE inh: 4; BCLXL inh: -3; E coli Lon inh: 0; cardiac RTF act: -9; RTF Ca sens inh: 18*; RTF Ca inh conf: -5

What do the screens show for `CN(C)S(=O)(=O)c1ccc(NC(=O)N2CCN(c3ccccc3Cl)CC2)cc1`?
GLD-1 TGE inh: 1; BCLXL inh: -2; E coli Lon inh: 1; cardiac RTF act: -6; RTF Ca sens inh: 19*; RTF Ca inh conf: -3

Results for O=C(CSc1nc(-c2ccccc2)nc2c1Cc1ccccc1O2)Nc1ccc(C(=O)O)cc1 ?
E coli Lon inh: -5; cardiac RTF act: -15; RTF Ca sens inh: 20*; RTF Ca inh conf: 2

Results for O=C(/C=C/c1ccccc1)Nc1cccc(C(=O)NCCCCc2ccccc2)c1 ?
E coli Lon inh: -1; cardiac RTF act: 2; RTF Ca sens inh: -10

How did Cc1cc(Nc2ccc(Cl)cc2)nc(N)n1 do in these assays?
GLD-1 TGE inh: 5; BCLXL inh: -1; E coli Lon inh: 1; cardiac RTF act: 4; RTF Ca sens inh: -4

What do the screens show for `CCOc1ccc(NS(=O)(=O)c2ccc3c(c2)N(C(C)=O)CCS3)cc1`?
GLD-1 TGE inh: 8; BCLXL inh: 1; E coli Lon inh: -4; cardiac RTF act: 0; RTF Ca sens inh: 77*; RTF Ca inh conf: -2

Results for C=CCNC(=S)Nc1cccc2ccccc12 ?
GLD-1 TGE inh: -2; BCLXL inh: 3; E coli Lon inh: -3; cardiac RTF act: -2; RTF Ca sens inh: 20*; RTF Ca inh conf: 1

What do the screens show for `Cc1cccc(C)c1NC(=O)CN1CCN(CCCC(c2ccc(F)cc2)c2ccc(F)cc2)CC1`?
GLD-1 TGE inh: 6; BCLXL inh: 3; E coli Lon inh: 0; cardiac RTF act: -5; RTF Ca sens inh: 14

Results for CCCn1c(=NC(=O)c2ccncc2)c(C#N)cc2c(=O)n3cccc(C)c3nc21 ?
E coli Lon inh: 0; cardiac RTF act: -3; RTF Ca sens inh: -1
